Reference: PubChem BioAssay (NCATS)
Inconclusive results are not listed. Unmarked numbers belong to inactive results. Activity calls are given as the source filed them. Calls come from the whole dose curve; as a rule, active = well fitted cell-killing curve with a large enough effect; inconclusive = small, poorly fitted or top-dose-only effect, or effect the other way; inactive = no such curve, though single readings can be large or run the other way.
Potency is the fitted concentration of half-maximal effect.

Experiment: Quantitative High-Throughput drug screen in 47 multiple myeloma cell lines against the NCATS MIPE library collection: LP1_DSMZ cell viability assay (AID 1918982); note: nearly all actives have a fitted effect of over 35% in size
Details: LP1 myeloma viability, CellTiter-Glo ATP luminescence, 48 h; series mostly up to 45.8 µM; viability (% of control): at the top concentration
Excerpt: PI: Beverly A. Mock Ph.D.
Laboratory of Cancer Biology and Genetics,
Center for Cancer Research, National Cancer Institute,
National Institute of Health, Bethesda, Maryland
Drug resistance and disease progression are common in multiple myeloma (MM) patients, underscoring the need for new therapeutic combinations. […] We hypothesized that effective combinations would reduce MYC expression and enhance p16 activity. […] These preclinical data identify potentially useful drug combinations for evaluation in drug-resistant MM and reveal potential mechanisms of combined drug sensitivity.
Described herein is the primary MIPE qHTS used to cherrypick compounds. Validated compounds were then further tested for potential synergistic activiy.
[1] Peat TJ, Gaikwad SM, Dubois W, Gyabaah-Kessie N, Zhang S, Gorjifard S, Phyo Z, Andres M, Hughitt VK, Simpson RM, Miller MA, Girvin AT, Taylor A, Williams D, D'Antonio N, Zhang Y, Rajagopalan A, Flietner E, Wilson K, Zhang X, Shinn P, Klumpp-Thomas C, McKnight C, Itkin Z, Chen L, Kazandijian D, Zhang J, Michalowski AM, Simmons JK, Keats J, Thomas CJ, Mock BA. Drug combinations identified by high-throughput screening promote cell cycle transition and upregulate Smad pathways in myeloma. Cancer Lett. 2023 Aug 1;568:216284. doi: 10.1016/j.canlet.2023.216284. Epub 2023 Jun 24. PMID: 37356470; PMCID: PMC10408729.
SEQUENCE No. (e.g., 1, 2, 3, etc.); […] (e.g., Cells, Incubation, Reagent, etc.); VALUE and DESCRIPTION.
1; Cells; 5 uL; white, solid bottom 1536-well Greiner assay plate.
2; Compounds; 23 nL; Kalypsis pin tool (Wako USA) equipped with a 1536-well pin head to transfer to the assay plates.
3; Incubation; 48 hours; 37C incubation.
4; Reagent;5uL; CellTiter Glo (Promega).
5; Detector; 425V; Luminescence; Viewlux PerkinElmer.
NOTES (numbers refer to Sequence numbers above)
1. The cell-based screening methods employed in this study were like those previously published. Briefly, the corresponding myeloma cell lines were screened in 1,536-well plates with 500 cells, 5-uL per well for inhibition of cell viability (assessed by measuring ATP levels with CellTiterGlo).
2. NCATS MIPE 4.0 library of approved and investigational drugs were added using the Kalypsis pin tool. Wells treated with DMSO only for 100% viability and media only for 0% viability were used as controls.
3. The assay plates were covered and incubated for 48 hours in a 37C, 5% CO2 incubator with controlled humidity.
4. After 48 hours, CellTilter-GloTM luminescent substrate mix (Promega) reagent was added to the assay plate and plates we incubated for 5 min at room temperature.
5. Signal was measured as median relative luminescence units on a ViewLux (PerkinElmer) multiplate reader.
[1] Heske CM, Davis MI, Baumgart JT, Wilson K, Gormally MV, Chen L, Zhang X, Ceribelli M, Duveau DY, Guha R, Ferrer M, Arnaldez FI, Ji J, Tran HL, Zhang Y, Mendoza A, Helman LJ, Thomas CJ. Matrix Screen Identifies Synergistic Combination of PARP Inhibitors and Nicotinamide Phosphoribosyltransferase (NAMPT) Inhibitors in Ewing Sarcoma. Clin Cancer Res. 2017 Dec 1;23(23):7301-7311. doi: 10.1158/1078-0432.CCR-17-1121. Epub 2017 Sep 12. PMID: 28899971; PMCID: PMC6636827.
For `OC[C@H]1O[C@@H](Oc2ccc(O)cc2)[C@H](O)[C@@H](O)[C@H]1O`, the “viability (% of control)” value was 131%.
With `C=C[C@@H]1CN2CCC1C[C@@H]2C(O)c1ccnc2ccc(OC)cc12` (stereo not given in full) the “viability (% of control)” value was 80.3%.
For `CC[C@H](C=C[C@@H](C)[C@H]1CC[C@H]2[C@@H]3CC=C4C[C@@H](O)CC[C@]4(C)[C@@H]3CC[C@]12C)C(C)C`, the “viability (% of control)” value was 106% [at 23.2 µM].
For `CCCCC(C=O)NC(=O)C(CC(C)C)NC(=O)OCc1ccccc1` (stereo not given), the Potency was 20.9 µM (active).
In the case of `NS(=O)(=O)c1cc(Cl)c(Cl)c(S(N)(=O)=O)c1`, the “viability (% of control)” value is reported as 95.6%.
For `C[C@@]1(c2cc(-c3cncnc3)c(F)cc2F)CCSC(N)=N1`, the “viability (% of control)” value was 91%.
In the case of `COc1ccc(-c2nc3ccc(C4=NNC(=O)CC4C)cc3[nH]2)cc1` (stereo not given), the “viability (% of control)” value is reported as 92.4%.
With `CC1(C)[C@H]2CC[C@]3(C)[C@@H](C(=O)C=C4[C@@H]5C[C@@](C)(C(=O)O)CC[C@]5(C)CC[C@]43C)[C@@]2(C)CC[C@@H]1O` the “viability (% of control)” value was 99.8%.
In the case of `O=S(=O)(NCCNCC=Cc1ccc(Br)cc1)c1cccc2cnccc12`, the Potency is reported as 7.43 µM (active).
With `COc1cc(C=CC(=O)O)ccc1O` the “viability (% of control)” value was 113%.
In the case of `N[C@@H](CC(=O)N1CCn2c(nnc2C(F)(F)F)C1)Cc1cc(F)c(F)cc1F`, the “viability (% of control)” value is reported as 115%.
For `C[C@@H](O)[C@H]1C(=O)N2C(C(=O)OCOC(=O)C(C)(C)C)=C(SC3CN(C4=NCCS4)C3)[C@H](C)[C@H]12`, the “viability (% of control)” value was 108%.
In the case of `CNC1[C@H](O)C(O[C@@H]2C(O)C(O[C@H]3O[C@H]([C@@H](C)NC)CC[C@H]3N)[C@@H](N)C[C@H]2N)OC[C@]1(C)O` (stereo not given in full), the “viability (% of control)” value is reported as 105%.
In the case of `O=c1[nH]c(=O)n([C@H]2C[C@@H](O)[C@@H](CO)O2)cc1C(F)(F)F`, the “viability (% of control)” value is reported as 77%.
With `NC(N)=Nc1nc(CSCCC(N)=NS(N)(=O)=O)cs1` the “viability (% of control)” value was 119%.
In the case of `CN1CC(=O)NC1=NC(=O)Nc1cccc(Cl)c1`, the Potency is reported as 14.8 µM (active).
With `C[C@]12CC[C@@H]3c4ccc(O)cc4CC[C@H]3[C@H]1[C@@H](O)[C@@H](O)[C@H]2O` the “viability (% of control)” value was 120%.
With `CC1C(=O)OC2C(O)C34C5CC(C(C)(C)C)C36C(OC(=O)C6O)OC4(C(=O)O5)C12O` (stereo not given) the “viability (% of control)” value was 111%.
In the case of `CC(C)c1c(C(=O)Nc2ccccc2)c(-c2ccccc2)c(-c2ccc(F)cc2)n1CC[C@H](O)C[C@@H](O)CC(=O)O`, the Potency is reported as 20.9 µM (active).
In the case of `NC[C@H]1O[C@H](O[C@@H]2[C@@H](O)[C@@H](O[C@H]3O[C@H](CO)[C@@H](O)[C@H](N)[C@@H]3O)[C@H](N)C[C@@H]2N)[C@H](O)[C@@H](O)[C@H]1O`, the “viability (% of control)” value is reported as 105%.
For `COc1cc(F)c(C(C)C)cc1-c1ccc(C(F)(F)F)cc1CN1C(=O)O[C@H](c2cc(C(F)(F)F)cc(C(F)(F)F)c2)[C@@H]1C`, the Potency was 0.662 µM (active).
For `O=C(O)C1=CC(O)C(O)[C@H](O)C1` (stereo not given in full), the “viability (% of control)” value was 93.2%.
In the case of `Cc1c(-c2cccc3c(CCCOc4cccc5ccccc45)c(C(=O)O)n(Cc4cccnc4)c23)c(COc2ccc(N3CCN([S+](=O)([O-])N(C)C)CC3)cc2)nn1C`, the Potency is reported as 18.7 µM (active).
In the case of `C[C@@H]1[C@H](C)CC[C@]2(C(=O)O)CC[C@]3(C)C(=CC[C@@H]4[C@@]5(C)CC[C@H](O)C(C)(C)[C@H]5CC[C@]43C)[C@@H]12`, the Potency is reported as 48.1 µM (active).
In the case of `Cc1cc2nc3c(=O)[nH]c(=O)nc-3n(CC(O)C(O)C(O)CO)c2cc1C` (stereo not given), the “viability (% of control)” value is reported as 89.7%.
In the case of `C[C@H](CCC(=O)O)[C@H]1CC[C@H]2[C@H]3[C@@H](CC[C@]12C)[C@@]1(C)CC[C@@H](O)C[C@H]1C[C@@H]3O`, the Potency is reported as 16.6 µM (active).
In the case of `CN(C)CCN(C)C(=O)c1ccc(NC(=O)Nc2ccc(-c3nc(N4CCOCC4)c4ccn(CC(F)(F)F)c4n3)cc2)cc1`, the Potency is reported as 0.166 µM (active).
In the case of `CN1CCN2c3ncccc3Cc3ccccc3C2C1` (stereo not given), the “viability (% of control)” value is reported as 103%.
For `CC1(C)OC2CC3C4CC(F)C5=CC(=O)C=CC5(C)C4C(O)CC3(C)[C@]2(C(=O)CO)O1` (stereo not given in full), the Potency was 0.0023 µM (active).
In the case of `O=c1[nH]nc(OCCCc2ccc(Cl)cc2)c(NCc2cccnc2)c1Br`, the Potency is reported as 14.8 µM (active).
With `O=C(NC[C@H](O)CO)c1ccncc1Nc1ccc(I)cc1F` the “viability (% of control)” value was 77.5%.
In the case of `O=C(CO)N1CCC(c2[nH]nc(-c3ccc(Cl)cc3)c2-c2ccncn2)CC1`, the “viability (% of control)” value is reported as 89.7%.
In the case of `OC[C@H]1O[C@@H](OCCc2ccc(O)cc2)[C@H](O)[C@@H](O)[C@H]1O`, the “viability (% of control)” value is reported as 96%.
With `CC(=O)N1CCN(c2ccc(OCc3nn(C)c(C)c3-c3cccc4c(CCCOc5cc(C)c(Cl)c(C)c5)c(C(=O)O)n(Cc5cccnc5)c34)cc2)CC1` the “viability (% of control)” value was 76.5%.
In the case of `O=C(O)CCNc1cc(N2CCc3ccccc3CC2)nc(-c2ccccn2)n1`, the “viability (% of control)” value is reported as 98.4%.
With `CC(=O)Nc1cccc(-n2c(=O)n(C3CC3)c(=O)c3c(Nc4ccc(I)cc4F)n(C)c(=O)c(C)c32)c1` the “viability (% of control)” value was 95.1%.
With `Cc1ccccc1-n1c(Cn2nc(-c3cccc(O)c3)c3c(N)ncnc32)nc2cccc(C)c2c1=O` the Potency was 11.8 µM (active).
With `CC[C@]1(O)C[C@H]2CN(CCC3=c4ccccc4=N[C]3[C@@](C(=O)OC)(c3cc4c(cc3OC)N(C)[C@H]3[C@@](O)(C(N)=O)[C@H](O)[C@]5(CC)C=CCN6CC[C@]43[C@@H]65)C2)C1` the Potency was 0.0083 µM (active).
With `Cc1nc(C(=O)NCC(=O)O)c(O)c2ccc(Oc3ccccc3)cc12` the “viability (% of control)” value was 94.8%.
With `CCCC1OC2C[C@@H]3[C@H]4CCC5=CC(=O)C=C[C@]5(C)[C@H]4C(O)C[C@]3(C)[C@]2(C(=O)CO)O1` (stereo not given in full) the Potency was 0.0066 µM (active).
